From PubChem BioAssay AID889 (National Center for Advancing Translational Sciences (NCATS), 2007) come the findings set out here.

The whole screen tested about 75,000 compounds, of which about 15 (0.02%) were called active. Inconclusive results (about 3%) are left out. This excerpt belongs to a sample that is enriched for actives. Unmarked numbers belong to inactive results. Calls follow the shape of the dose curve; as a rule, active = well fitted inhibition curve with a large enough effect in the main read-out, with a control signal flat (not every such curve was filed as active); inconclusive = small, poorly fitted or top-dose-only effect, or a change in a side signal; inactive = flat fitted curve, though single readings scatter.

Caspase-7 (Homo sapiens), sequence (P55210 24-198 limits assumed): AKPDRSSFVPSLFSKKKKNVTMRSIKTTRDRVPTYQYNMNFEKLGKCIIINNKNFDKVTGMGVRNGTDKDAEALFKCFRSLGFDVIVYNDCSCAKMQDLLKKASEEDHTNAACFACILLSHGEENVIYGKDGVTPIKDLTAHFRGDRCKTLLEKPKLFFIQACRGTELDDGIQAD
Caspase-7 (Homo sapiens), sequence (P55210 207-303 limits assumed): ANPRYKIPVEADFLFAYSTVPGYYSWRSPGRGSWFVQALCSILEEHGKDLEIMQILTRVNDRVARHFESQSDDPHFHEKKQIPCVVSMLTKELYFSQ

This experiment has as its target Caspase-7 (Homo sapiens) (UniProt P55210). As to the kind of experiment: qHTS Assay for Allosteric/Competitive Inhibitors of Caspase-7. Also: % of control where 0% means no effect. The note with it: recombinant caspase-7, Ac-DEVD-AFC fluorescence rate; series mostly up to 57.5 µM; activity change, negative = inhibition: at the top concentration. The source says:
NIH Molecular Libraries Screening Centers Network [MLSCN]
NIH Chemical Genomics Center [NCGC]
PI Name: Dr. James Wells,
Dr. Enrique Perez-Paya, Dr.Janice Williams, Dr. Dennis Wolan, a person
The caspases (Cysteine Aspartyl Protease) comprise a related family of 14 dimeric proteases that are critical mediators of apoptosis (programmed cell death) and inflammation. The caspases represent an important class of drug targets for stroke, ischemia, cancer and inflammatory diseases. […] One goal of this project was to identify compounds that act as allosteric inhibitors via stabilizing the procaspase form of the enzyme. Previous work in Well's laboratory has shown that such allosteric inhibitors can be identified and these act by binding at the dimer interface of enzyme (Hardy, Lam et al., 2004).
The biochemical assay was configured using purified caspase 7 at a high enzyme concentration to promote formation of the homodimers and thus facilitate the identification of allosteric inhibitors. The overall goal was to identify reversible inhibitors with better drug-like properties than the currently available set of aspartyl-containing peptidomimetics that covalently bind the active site. Caspase 7 was assayed using the profluorescent substrate Ac-DEVD-AFC. After initiation of the assay with substrate the plates were rapidly read using an automated robotic system (Kalypsys, Inc.) to maintain consistent timing. A kinetic mode of detection was used where the initial rate was collected (estimated final product formation was ~10%). Compounds were screened as a concentration-titration series that ranged from 57 uM to 0.7 nM. Below is the protocol used for caspase 7.
NCGC Assay Protocol Summary:
Caspase 7 was prepared in buffer (50 mM HEPES pH 7.5, 50 mM KCl, 200 mM NaCl, 10 mM DTT, 0.1% CHAPS) at a concentration of 66.6 nM and 3 uL was dispensed to all wells using black solid Kalypsys 1536-well plates. 20 nL of DMSO containing compounds was added using a pin-tool (Kalypsys Inc.) to columns 5-48. Then 20 nL of DMSO solution from a control plate was added to columns 1-4. Controls were: Column 1, 16 point titration with each concentration in duplicate (1:1 dilutions in DMSO; final starting concentration was 57 uM) of the caspase 7 inhibitor Ac-DEVD-CHO (Alexis Biochemicals); Column 2, a 16 point titration with each concentration in duplicate of the free AFC fluorophore prepared in DMSO (Alexis Biochemicals), final starting was 40 uM; Column 3 neutral (DMSO only) control; Column 4: DMSO alone, to serve as a negative control (no substrate was added). Then 1 uL of 20 uM the substrate Ac-DEVD-AFC (Alexis Biochemicals) prepared in the same buffer was dispensed to all wells except columns 2 and 4 and the plates were immediately transferred (< 1 min) to the Viewlux. The plates were then exposed using 405 nm excitation/520 nm emission filters for 4 sec and read at 20 sec intervals for 3 min. Final enzyme concentration was 50 nM and the final substrate concentration was 5 uM.
Concentration-response curves were fitted to the data calculated from slope of the linear regression of fluorescent intensity versus time (the rate). The concentration-effect curves were then classified based on curve quality (r2), response magnitude and degree of measured activity. […] Inconclusive compounds had appreciable concentration-dependent effects on both the measured rate and the interpolated basal fluorescence intensity at the start of the reaction but where the basal fluorescent intensity was marginal (e.g. < 10-fold). Inconclusive compounds also encompass highly fluorescent compounds (>100-fold increases in fluorescent intensities values relative to controls) where artificial concentration-dependent decreases in the rate occurred at high compound concentrations due to fluorescent interferences.
Keywords: Caspase 7, proteases, profluorescent, MLSMR, MLSCN, NIH Roadmap, qHTS, NCGC
Regarding `Cc1ccc(S(=O)(=O)NC(C)C(=O)Nc2ccccc2C(=O)N2CCCC2)cc1` (stereo unspecified), the “activity change, negative = inhibition” value was 0.252%.
For `Cn1c(=S)c2[nH]c(SCCCc3ccccc3)nc2n(C)c1=O` the value was 0.0837% [at 11.5 µM]; for `CCC1=C(OC(=O)N(CC)CC)N2C(=O)OC(=NCC3CC3)[C@]2(C)[C@H]2C1=CC[C@H]1C(=O)N(CC(=O)OC)C(=O)[C@H]12`, -3.1%.
In the case of `Fc1ccc(-c2nnc3sc(-c4ccc5c(c4)OCO5)nn23)cc1` it was -2.97%; in that of `Cn1c2c(c(=O)n(C)c1=O)C(c1ccc(O)cc1)Nc1ccccc1O2` (stereo unspecified), -0.743%; in that of `CCOC(=O)c1[nH]c2c(c1C)C(=O)CC(c1ccc(N(C)C)cc1)C2` (stereo unspecified), -4.88%.
For `COc1ccc(NS(=O)(=O)c2ccc(NC(=O)C(C)(C(F)(F)F)C(F)(F)F)cc2)nn1` the value was -1.99%.
For the compound `CC(C)C(N)C(=O)OCCOCn1cnc2c(=O)[nH]c(N)nc21` (stereo unspecified), the “activity change, negative = inhibition” value is 0.177%.
With `Cc1cc(C)cc(N(CC(=O)Nc2c(C)n(C)n(-c3ccccc3)c2=O)S(C)(=O)=O)c1`, the “activity change, negative = inhibition” value was 1.18%.
For `COc1ccc(Cn2c(=O)sc3ccccc32)cc1OC` the value was 4.76%; for `CCOC(=O)N1CCN(C(=O)CSc2nnc(-c3c[nH]c4ccccc34)n2CCOC)CC1`, -1.93%; for `CCN(CC)C(=O)CSc1nnc(-c2ccc(S(=O)(=O)NCc3ccccc3Cl)cc2)o1`, 6.38%.
In the case of `Cc1ccccc1NC(=O)c1cc(S(=O)(=O)N2CCOCC2)cs1` it was -0.15%; in that of `CCOC(=O)c1[nH]cnc1C(=O)NC1CCCCC1`, -0.201%.
For `Oc1cc(O)c2c(c1)OC(c1ccc(O)c(O)c1)C(O)C2` (stereo unspecified) the value was -8.9%; for `CCOc1ccc(NS(=O)(=O)c2ccc(OCC(=O)NCCCOC)cc2)cc1`, -0.0247%; for `COc1cccc(Cn2c(=O)c(C)nc3cnc(Oc4ccccc4)nc32)c1`, -5.86%.
In the case of `CC1O[C@@H](Oc2c(-c3ccc(O)c(O)c3)oc3cc(O)cc(O)c3c2=O)C(O)C(O)C1O` (stereo partly specified), the “activity change, negative = inhibition” value was -0.198%.
In the case of `CCC1Oc2ccc(Cl)cc2N(CC(=O)O)C1=O` (stereo unspecified) it was -0.283%; in that of `O=C(Cc1cccs1)N1CCCC(c2nc(-c3ccc(S(=O)(=O)N4CCCC4)cc3)no2)C1` (stereo unspecified), -4.24%; in that of `CN(C)CCc1c[nH]c2ccc(Cn3cncn3)cc12`, 0.22%.
For `C=CCn1c(COc2ccccc2F)nnc1SCC(=O)N1CC(=O)Nc2ccccc21` the value was -2.2%; for `O=NO`, “inactive”.
For `COC(=O)c1ccc(N(CC(=O)NC2CCCC2)C(=O)CNC(=O)c2ccco2)cc1` the value was -1.2%.
Consider `CCOc1ccc(Cn2c(SCCCCC#N)nc3c2c(=O)n(C)c(=O)n3C)cc1OCC`, for which the “activity change, negative = inhibition” value is -1.76%.
In the case of `Cc1onc(-c2ccccc2Cl)c1C(=O)NCCn1ccc2ccccc21` it was -2.02%.
With `Cc1cc(C(=O)COC(=O)c2cccs2)c(C)n1-c1c(C)n(C)n(-c2ccccc2)c1=O`, the “activity change, negative = inhibition” value is 5.46%.
In the case of `COc1ccc2c3c1OC1CC(O)C=C[C@@]31CCN(C)C2` (stereo partly specified) it was 0.921%; in that of `Cc1ccc(S(=O)(=O)C2(S(=O)(=O)c3ccc(C)cc3)CCCC2)cc1`, 5.15%.
For `CCCN1C(=O)C(NS(=O)(=O)c2ccc(N)cc2)(C(F)(F)F)C(C(=O)OC)=C1C` (stereo unspecified) the value was 1.12%.
In the case of `CS(=O)(=O)c1ccc2nc(NC(=O)C3CCCCC3)sc2c1` it was -1.36%; in that of `CC(=O)OC1CCC2(O)CC1(C)CCC1C2CC1(C)C` (stereo unspecified), 1.05%.
On to `CCOC(=O)Cc1csc(NC(=O)CN(C)S(=O)(=O)c2ccc3c(c2)CCC(=O)N3)n1`, for which the “activity change, negative = inhibition” value is -1.68%.
`COc1ccc(C(=O)CSc2nccc(=O)[nH]2)cc1`: the “activity change, negative = inhibition” value is -0.19%.
For `COc1cc(OC)c(C(=O)Nc2ccc(N(C)C)cc2)cc1OC` the value was 0.862%.
In the case of `CC1CSc2nnc(CCc3ccccc3)n21` (stereo unspecified) it was -1.75%; in that of `O=c1c(O)c(-c2ccc(O)cc2)oc2ccccc12`, -1.75%; in that of `CC(C)NS(=O)(=O)c1ccc(OCC(=O)Nc2ccc3c(c2)OCCO3)cc1`, -0.453%.
For the compound `COC(=O)CC1C(C)(C)C(OC(C)=O)C2CC3=C4CC(=O)OC(c5ccoc5)[C@]4(C)CCC3[C@@]1(C)C2=O` (stereo partly specified), the “activity change, negative = inhibition” value was 0.157%.
For `O=C1NS(=O)(=O)c2ccccc21` the value was -0.547%.
In the case of `CC12CN3CC(C)(CN(C1)C3c1ccc(Cl)cc1Cl)C2=O` (stereo unspecified) it was 1.96%.
For `C[N+](C)(C)CCNC(=O)c1c(O)c2c([nH]c1=O)CCCC2` the value was 0.0221%; for `CCOC(=O)N1CCC(O)(c2cc(C)c(C)cc2C)CC1`, 0.455%.
As for `CC(C)(CSc1nncn1/N=C/c1ccco1)NS(=O)(=O)c1ccc(Cl)cc1`, the “activity change, negative = inhibition” value was -1.02%.
For `NC(=O)C1CCN(C(=O)c2ccc(C(F)(F)F)cc2)CC1` the value was -0.1%; for `Cc1ccccc1CN1CCN(CC(=O)NCc2ccccn2)C1=O`, -3.4%; for `BrC1C(Br)C(Br)C(Br)C(Br)C1Br` (stereo unspecified), -0.843%.
In the case of `CC(=O)N1CCC2(CCCN(c3ncccn3)C2)CC1` it was -0.0087%; in that of `CC1CCCCN1CCCNC(=O)c1ccc(-n2c(=O)c(=O)[nH]c3ccccc32)cc1` (stereo unspecified), -0.222%.
For `CCCn1c(SCC(=O)Nc2cccc(C(=O)OCC)c2)nnc1-c1ccoc1C` the value was -2.89%.
As to `CC1CCCC(NC(=O)CN2CCN(Cc3ccc(Cl)cc3)C2=O)C1C` (stereo unspecified), the “activity change, negative = inhibition” value is -0.0034%.
